Bioassay records as filed in PubChem.
PI5P4K alpha inh: PI5P4K alpha (human) kinase inhibition. P48426. PI5P4Kalpha enzyme, ADP-Glo luminescence, 60 min; hits give low values. max response, %. 330,000 tested, 1.2% active. AID 652105; active = max response of -50% or lower; inconclusive = between -30% and -50%; inactive = -30% or higher; note: value at the top dose of about 77 µM; % is set by controls: 0 for no effect and ±100 for the full control effect
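Controls without substrate or without enzyme flank wells where PI5P4Kalpha converts substrate using 5 microM ATP (final). Incubation lasts 60 minutes at room temperature; ADP formed is read by ADP-Glo luminescence.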
BAZ2B block: inhibitors of human BAZ2B bromodomain; AlphaScreen BAZ2B-H3K14Ac peptide displacement; Q9UIF8; Potency, µM (series often up to 114 µM), for inactives: at the top dose activity change, negative = inhibition, actives largely listed as inhibitors; AID 504333; 360,000 tested, 4.4% active; note: potency is the fitted concentration of half-maximal effect; % is set by controls: 0 for no effect and ±100 for the full control effect; nearly all actives have a fitted effect of over 60% in size
Target sequence (Q9UIF8 whole entry, looked up): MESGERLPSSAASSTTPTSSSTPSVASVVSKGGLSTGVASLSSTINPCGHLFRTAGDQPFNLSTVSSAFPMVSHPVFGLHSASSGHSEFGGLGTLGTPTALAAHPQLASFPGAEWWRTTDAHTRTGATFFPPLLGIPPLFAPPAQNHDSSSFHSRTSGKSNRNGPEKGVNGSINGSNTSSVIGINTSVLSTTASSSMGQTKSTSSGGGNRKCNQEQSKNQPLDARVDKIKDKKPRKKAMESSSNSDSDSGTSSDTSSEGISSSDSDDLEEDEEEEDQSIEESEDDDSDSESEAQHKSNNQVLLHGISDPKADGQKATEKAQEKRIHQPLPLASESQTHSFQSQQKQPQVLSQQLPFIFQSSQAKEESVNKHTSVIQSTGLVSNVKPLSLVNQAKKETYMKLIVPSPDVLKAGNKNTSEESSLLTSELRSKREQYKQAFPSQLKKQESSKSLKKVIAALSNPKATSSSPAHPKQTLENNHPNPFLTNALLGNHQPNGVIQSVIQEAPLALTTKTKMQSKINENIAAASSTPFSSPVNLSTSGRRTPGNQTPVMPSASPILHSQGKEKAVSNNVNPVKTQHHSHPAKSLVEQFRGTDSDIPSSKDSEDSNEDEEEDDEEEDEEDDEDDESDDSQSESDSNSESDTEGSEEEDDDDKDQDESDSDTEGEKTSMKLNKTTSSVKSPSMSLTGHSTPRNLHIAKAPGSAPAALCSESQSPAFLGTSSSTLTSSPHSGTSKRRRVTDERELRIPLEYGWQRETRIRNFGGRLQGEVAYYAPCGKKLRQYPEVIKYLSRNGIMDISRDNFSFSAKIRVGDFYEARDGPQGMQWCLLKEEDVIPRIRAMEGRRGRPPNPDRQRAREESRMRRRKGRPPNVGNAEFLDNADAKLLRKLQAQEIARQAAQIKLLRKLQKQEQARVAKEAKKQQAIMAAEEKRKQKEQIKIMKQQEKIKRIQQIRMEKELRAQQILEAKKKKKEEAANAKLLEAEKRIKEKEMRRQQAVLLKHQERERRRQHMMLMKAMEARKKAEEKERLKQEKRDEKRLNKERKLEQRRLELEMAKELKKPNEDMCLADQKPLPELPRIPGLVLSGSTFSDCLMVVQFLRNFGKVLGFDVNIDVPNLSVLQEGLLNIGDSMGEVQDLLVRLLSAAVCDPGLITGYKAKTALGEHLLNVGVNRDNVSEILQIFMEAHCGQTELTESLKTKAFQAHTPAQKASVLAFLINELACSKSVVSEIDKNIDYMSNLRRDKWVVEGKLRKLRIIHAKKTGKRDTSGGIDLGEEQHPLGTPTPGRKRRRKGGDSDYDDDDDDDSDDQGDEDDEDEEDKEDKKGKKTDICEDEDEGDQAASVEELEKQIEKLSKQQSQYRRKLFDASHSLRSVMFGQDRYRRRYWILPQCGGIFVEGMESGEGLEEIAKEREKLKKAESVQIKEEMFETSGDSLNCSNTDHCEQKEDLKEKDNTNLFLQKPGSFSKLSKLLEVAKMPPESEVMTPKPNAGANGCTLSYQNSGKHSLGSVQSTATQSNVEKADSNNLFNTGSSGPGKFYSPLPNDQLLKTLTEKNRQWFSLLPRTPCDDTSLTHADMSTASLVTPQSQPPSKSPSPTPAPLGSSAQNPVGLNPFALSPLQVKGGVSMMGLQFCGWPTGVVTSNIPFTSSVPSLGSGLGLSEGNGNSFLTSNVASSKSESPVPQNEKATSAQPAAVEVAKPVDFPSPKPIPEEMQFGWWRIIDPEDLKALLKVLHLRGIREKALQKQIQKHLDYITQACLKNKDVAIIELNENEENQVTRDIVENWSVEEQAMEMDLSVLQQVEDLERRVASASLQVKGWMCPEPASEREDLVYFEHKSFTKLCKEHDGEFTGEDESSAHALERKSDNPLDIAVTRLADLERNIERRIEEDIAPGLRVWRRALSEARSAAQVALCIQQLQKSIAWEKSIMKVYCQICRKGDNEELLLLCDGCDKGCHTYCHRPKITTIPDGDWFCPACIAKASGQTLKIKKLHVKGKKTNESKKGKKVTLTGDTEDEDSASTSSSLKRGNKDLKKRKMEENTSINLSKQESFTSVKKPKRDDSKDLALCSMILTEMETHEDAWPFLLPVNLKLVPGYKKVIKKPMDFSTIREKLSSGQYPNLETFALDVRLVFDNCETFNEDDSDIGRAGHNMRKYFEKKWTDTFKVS
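Inhibition is scored as reduced AlphaScreen emission. The BAZ2B/b-H3(5-23)K14Ac complex (50 nM each) in PBS pH 7.4, 0.01% Tween-20 meets compound (up to 110 uM) for 30 min at RT before bead addition.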
G9a inh: blocks human histone lysine methyltransferase G9a | Q96KQ7 | Potency, µM (highest dose often 102 µM), inactives show top-dose activity, negative = inhibition, actives largely listed as inhibitors | 350,000 tested, 8.8% active | G9a H3K9 monomethylation, AlphaScreen, 2 h; note: potency is the fitted concentration of half-maximal effect; % is set by controls: 0 for no effect and ±100 for the full control effect; nearly all actives have a fitted effect of over 75% in size
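Quantitative HTS format: methyltransferase activity on a biotin-tagged H3K9 peptide is measured by AlphaScreen, using a rabbit anti-monomethyl-H3K9 antibody with streptavidin donor and anti-IgG acceptor beads. Final levels are 20 nM enzyme, 500 nM peptide, 20 uM SAM; 2 h RT.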
HP1b chromo inh: blocks HP1-beta chromodomain binding to methylated histone tails; AID 540317; AlphaScreen HP1-beta / biotin-H3K9me3 peptide binding; Potency, µM (top dose mostly 114 µM), for the others: top-dose activity change, negative = inhibition, usual class: inhibitors; P83916; 390,000 tested, 0.56% active; note: potency is the fitted concentration of half-maximal effect; nearly all actives have a fitted effect of over 70% in size
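AlphaScreen: HP1-beta (50 nM) preformed 30 min with biotin-H3(1-18)K9me3 peptide (50 nM) in PBS pH 7.4, 0.01% Tween-20. Compound added for 30 min at RT, then streptavidin donor/nickel chelate acceptor beads (10 ug/mL) for 30 min.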
L3MBTL1 inh: blocks human L3MBTL1 | AID 485360 | AlphaScreen L3MBTL1–H3K9me1 peptide binding | Q9Y468 | Potency, µM (highest dose often 57.1 µM), without a hit: at the top dose activity, negative = inhibition, hits mostly inhibitors | 230,000 tested, 0.66% active; note: potency is the fitted concentration of half-maximal effect; % is set by controls: 0 for no effect and ±100 for the full control effect; nearly all actives have a fitted effect of over 60% in size
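AlphaScreen proximity signal between nickel-chelate acceptor and streptavidin donor beads (final 10 ug/mL) reports binding of 50 nM L3MBTL1 to 75 nM biotin-H3 K9me1 peptide; complex incubated with compounds 30 min at room temperature; cefsulodin titration as control.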
JMJD2A Tudor: inhibitors of human JMJD2A Tudor domain | O75164 | AlphaScreen JMJD2A-Tudor / H3K4me3 peptide binding | Potency, µM (highest dose often 114 µM), for the others: at the highest dose activity change, negative = inhibition, most hits filed as inhibitors | 390,000 tested, 4.4% active | AID 504339; note: potency is the fitted concentration of half-maximal effect; % is set by controls: 0 for no effect and ±100 for the full control effect; nearly all actives have a fitted effect of over 50% in size
An asterisk follows results filed as active; ? = inconclusive; . = no result given; [ ] = another dose, or the depositor's remark. Sampled rows, rich in hits. Any-hit rate of the full collection: about 11%. Unless noted, calls come from the whole dose curve; as a rule, active = well fitted inhibition curve with a large enough effect; inconclusive = small, poorly fitted or top-dose-only effect; inactive = no such curve, though single readings can be large or run the other way.

SMILES	PI5P4K alpha inh	BAZ2B block	G9a inh	HP1b chromo inh	L3MBTL1 inh	JMJD2A Tudor
C=CC[C@@H]1Cc2c(Br)ccc(Br)c2[C@@H](CC=C)N1	0.5	76.0%	65.7%[59 µM]	117.3%	36.5%	32.1%
Cc1cccc(C)c1NC(=O)C(c1ccc(-c2ccccc2)cc1)n1c(=O)c(-c2ccco2)nc2ccccc21 (stereo unspecified)	-99.1*	.	.	.	.	.
Cn1c(=O)c2cc(NCc3ccccc3)nnc2n(C)c1=O	-6.5	-8.4%	14.1µM*	36.0%	-21.0%	2.9%
CCN1CCc2c(sc(-n3cccc3)c2C(CCC(C)C)NC(=O)NCCC(=O)OC)C1 (stereo unspecified)	.	-17.3%	?	4.2%	.	?
COC(=O)c1ccc(NC(=S)Nc2ccc(O)cc2)cc1	2.7	-5.0%	50.1µM*	24.3%	2.1%	-7.6%
O=C1CSC2=NCN(c3ccc4c(c3)OCO4)CN12	.	?	9.1%[2.33 µM]	8.0%	.	?
Cc1ccc(CNc2ccc3c(c2)ncn3C(C)C)cc1	0.2	35.5µM*	11.2µM*	8.5%	-3.6%	?
Cc1ccc(CN2CCN(/N=C\c3cccc([N+](=O)[O-])c3)CC2)cc1	28.6	28.2µM*	28.2µM*	35.5µM*	?	44.7µM*
COc1cccc(/C=C2/Sc3ccc(C(=O)NCCN4CCCCCC4)cc3NC2=O)c1	?	?	39.8µM*	5.5%	.	?
CCC(=O)N1CCc2cc(S(=O)(=O)NCCC(=O)Nc3ccc(OC)c(OC)c3)ccc21	.	.	-3.6%[59 µM]	33.3%	.	2.3%
CCOC(=O)N1CCC2(CC1)C(C#N)=C(N)Oc1n[nH]c(C)c12	-4.9	14.1%	?	23.6%	.	-19.0%
COc1ccc2nc(-c3ccc(N(C)C)cc3)sc2c1	.	.	.	.	.	-9.7%
CCC(NC(=O)Nc1cc(Cl)ccc1OC)c1c(-n2cccc2)sc2c1CCN(C)C2 (stereo unspecified)	.	?	15.8µM*	?	.	?
CC(C)COc1ccc(C(=O)Nc2scc(-c3ccc(Br)cc3)c2C(=O)OC(C)C)cc1	.	2.1%	7.8%[59 µM]	34.9%	.	6.2%
O=C1N=C(N2CCN(c3ccccc3)CC2)S/C1=C\c1cn[nH]c1-c1ccccc1	-51.5*	-2.8%	-13.7%[59 µM]	1.4%	-3.8%	-23.4%
O=S(=O)(c1ccc(OC(F)(F)F)cc1)N1CCN(c2nc(-c3ccccc3)nc3ccccc23)CC1	.	.	.	30.1%	.	-7.8%
N#Cc1ccccc1OCCCNC1CCCC1	-1.1	?	20µM*	?	7.0%	-100.0%
COCCNC(=O)C1(C(F)(F)F)C/C(=C/CCO)CCCO1 (stereo unspecified)	.	.	.	27.4%	.	-1.4%
CC(=O)Nc1ccc(S(=O)(=O)Nc2nnc(Cc3ccc(Cl)cc3)s2)cc1	-14.2	-23.8%	22.4µM*	0.2%	.	1.1%
CN(C)CCC(=O)c1ccc(Cl)cc1	1.5	-2.6%	6.31µM*	17.5%	2.0%	-7.9%[57.1 µM]
COc1ccc(-c2csc(N(CCCN(C)C)C(=O)c3ccc(C)cc3)n2)cc1	13.0	?	79.4µM*	-7.6%	-11.0%	?
COc1cccc(/C=N/N2CCN(C3c4ccccc4-c4ccccc43)CC2)c1O	9.1	-37.1%	35.5µM*	9.2%	-25.3%	?
CCc1ccc(NC(=O)CSc2ccc(-c3sc(-c4ccccc4)nc3C)nn2)cc1	.	-1.0%	-0.5%[59 µM]	33.3%	.	?
Cc1nc2c(C)cccn2c1/C(O)=C1\C(=O)C(=O)N(CCN2CCOCC2)C1c1cccs1 (stereo unspecified)	.	?	20µM*	2.4%	-2.4%	?
CCn1c(CN2CCCCC2)nc2cc(NC(=O)COc3ccccc3C(C)(C)C)ccc21	.	-25.2%	-25.5%[59 µM]	49.3%	.	-5.6%
SMILES	PI5P4K alpha inh	BAZ2B block	G9a inh	HP1b chromo inh	L3MBTL1 inh	JMJD2A Tudor
CCCC(=O)Nc1ccc(-c2csc(NNC(C)=O)n2)cc1	3.0	0.6%	35.5µM*	38.4%	.	-18.2%
COc1ccc(NC(=O)COC(=O)Cc2ccccc2[N+](=O)[O-])cc1OC	-12.7	-17.1%	-4.3%	42.3%	.	-9.7%
O=[N+]([O-])c1ccc(C[n+]2ccc(Cc3ccccc3)cc2)cc1	-0.6	-27.3%	12.6µM*	31.5%	.	-8.5%
CCOc1ccc(C(NC(C)=O)c2ccc(OC)c(OC)c2)cc1 (stereo unspecified)	-10.3	0.9%	1.4%[59 µM]	13.9%	-2.8%	-7.7%
Cc1ccc(C(=O)N/N=C/c2nc3ccccc3n2C)cc1	.	?	32.5%[12.7 µM]	46.7%	-0.6%	63.1µM*
C/C(=N\Nc1ccccc1)c1cc2ccccc2oc1=O	0.0	-24.5%	35.5µM*	1.3%	-12.5%	?
O=C(COc1ccc(/C=N/NS(=O)(=O)c2ccccc2)cc1)N1CCOCC1	-0.3	1.0%	39.8µM*	11.5%	.	1.4%
O=[N+]([O-])c1ccc(/C=N/NC(=S)Nc2ccccc2C(F)(F)F)o1	?	?	20µM*	?	3.0%	-34.8%
CC1CC(C)CN(C(=O)C(C)N(C)CC(=O)Nc2ccc(F)cc2)C1 (stereo unspecified)	-0.3	8.3%	11.0%[12.7 µM]	25.8%	3.4%	0.0%
Oc1ccc(N=Nc2ccc3c(c2)OCCO3)c2ncccc12	-17.9	?	11.2µM*	-28.9%	?	?
O=C(CC1N=C2c3ccccc3N=C(SCc3ccccc3Cl)N2C1=O)NCCc1ccccc1 (stereo unspecified)	.	-4.1%	-3.7%[59 µM]	37.8%	.	-15.7%
c1ccc2c3c([nH]c2c1)-c1[nH]ncc1CC3	.	?	35.5µM*	-16.5%	-5.6%	?
CN1CCN(C(CNC(=O)C(=O)Nc2cccc(Cl)c2)c2ccc3c(c2)OCO3)CC1 (stereo unspecified)	.	-3.5%	-5.0%[59 µM]	22.7%[57 µM]	.	-21.0%
S=C(NCc1ccco1)N1CCN(Cc2ccco2)CC1	.	?	7.08µM*	?	3.4%	4.47µM*
Cc1ccc(OCCCNC2CCCC2)cc1	-2.8	?	12.6µM*	-19.5%	7.8%	22.4µM*
Cc1cc(C)c(NC(=O)CN(CC(=O)O)CC(=O)O)c(C)c1Br	.	.	3.7%[2.33 µM]	.	.	.
COc1cccc(Nc2ncc3ncc(=O)n(C)c3n2)c1	.	.	14.6%[0.501 µM]	.	.	.
Cn1c(=O)c2[nH]c(Br)nc2n(C)c1=O	.	.	-41.0%[12.7 µM]	.	.	.
O=C(NCc1ccco1)C1Cc2ccccc2CN1C(=O)c1ccco1 (stereo unspecified)	?	79.4µM*	-4.1%	-4.9%	-27.1%	?
CCc1ccccc1NC(=O)c1nnn(CC(=O)Nc2c(C)cc(C)cc2C)c1N	.	.	-4.1%[59 µM]	24.0%	.	-4.3%
